Results reported in ChEMBL document CHEMBL1961873, “Compounds: GSK PKIS; Assays: Nanosyn kinase panel” (2012).

Columns and labels:
[1] = target: Sphingosine kinase 1 (Homo sapiens) (UniProt Q9NYA1); conditions: at 1 µM;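 note: mean SPHK1 inhibition value reported from the GSK PKIS kinase panel screen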
[2] = target: T1, Sphingosine kinase 2 (Homo sapiens) (UniProt Q9NRA0); conditions: at 0.1 µM
T1 sequence (whole entry): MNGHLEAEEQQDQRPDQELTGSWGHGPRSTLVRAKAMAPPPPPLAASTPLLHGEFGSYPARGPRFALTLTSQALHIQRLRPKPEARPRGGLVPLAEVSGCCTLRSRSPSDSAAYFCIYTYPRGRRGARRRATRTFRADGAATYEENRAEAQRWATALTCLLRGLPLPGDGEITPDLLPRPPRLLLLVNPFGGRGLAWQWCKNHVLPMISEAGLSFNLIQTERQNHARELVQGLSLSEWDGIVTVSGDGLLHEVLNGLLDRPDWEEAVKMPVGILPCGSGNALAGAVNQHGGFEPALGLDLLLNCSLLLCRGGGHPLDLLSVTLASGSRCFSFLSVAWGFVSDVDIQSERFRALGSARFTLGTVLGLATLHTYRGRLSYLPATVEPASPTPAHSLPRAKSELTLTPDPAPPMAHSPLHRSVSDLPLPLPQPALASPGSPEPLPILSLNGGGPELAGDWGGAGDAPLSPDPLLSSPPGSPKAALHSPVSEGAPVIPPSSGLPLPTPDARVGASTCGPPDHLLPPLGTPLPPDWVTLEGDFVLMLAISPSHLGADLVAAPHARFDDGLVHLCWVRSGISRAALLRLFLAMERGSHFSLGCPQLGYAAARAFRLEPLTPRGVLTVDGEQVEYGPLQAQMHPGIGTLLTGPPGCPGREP

[3] = target: T1, Sphingosine kinase 2 (Homo sapiens); conditions: at 1 µM
[4] = target: Casein kinase II subunit alpha (Homo sapiens) (UniProt P68400); conditions: at 0.1 µM
Casein kinase II subunit alpha (Homo sapiens), sequence (P68400 whole entry, looked up): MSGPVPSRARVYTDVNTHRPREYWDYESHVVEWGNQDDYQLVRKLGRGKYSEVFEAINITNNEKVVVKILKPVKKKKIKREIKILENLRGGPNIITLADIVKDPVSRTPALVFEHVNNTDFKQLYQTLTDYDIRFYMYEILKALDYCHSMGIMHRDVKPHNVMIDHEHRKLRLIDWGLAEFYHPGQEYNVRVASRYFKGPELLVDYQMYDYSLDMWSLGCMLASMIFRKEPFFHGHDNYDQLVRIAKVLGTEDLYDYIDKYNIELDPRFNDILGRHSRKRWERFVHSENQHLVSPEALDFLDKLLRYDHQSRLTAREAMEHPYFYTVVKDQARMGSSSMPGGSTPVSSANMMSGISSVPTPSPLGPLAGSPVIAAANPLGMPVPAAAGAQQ

[5] = target: Casein kinase II subunit alpha (Homo sapiens) (UniProt P68400); conditions: at 1 µM
[6] = target: T2, Inhibitor of nuclear factor kappa-B kinase subunit alpha (Homo sapiens) (UniProt O15111); conditions: at 0.1 µM
T2 sequence (whole entry): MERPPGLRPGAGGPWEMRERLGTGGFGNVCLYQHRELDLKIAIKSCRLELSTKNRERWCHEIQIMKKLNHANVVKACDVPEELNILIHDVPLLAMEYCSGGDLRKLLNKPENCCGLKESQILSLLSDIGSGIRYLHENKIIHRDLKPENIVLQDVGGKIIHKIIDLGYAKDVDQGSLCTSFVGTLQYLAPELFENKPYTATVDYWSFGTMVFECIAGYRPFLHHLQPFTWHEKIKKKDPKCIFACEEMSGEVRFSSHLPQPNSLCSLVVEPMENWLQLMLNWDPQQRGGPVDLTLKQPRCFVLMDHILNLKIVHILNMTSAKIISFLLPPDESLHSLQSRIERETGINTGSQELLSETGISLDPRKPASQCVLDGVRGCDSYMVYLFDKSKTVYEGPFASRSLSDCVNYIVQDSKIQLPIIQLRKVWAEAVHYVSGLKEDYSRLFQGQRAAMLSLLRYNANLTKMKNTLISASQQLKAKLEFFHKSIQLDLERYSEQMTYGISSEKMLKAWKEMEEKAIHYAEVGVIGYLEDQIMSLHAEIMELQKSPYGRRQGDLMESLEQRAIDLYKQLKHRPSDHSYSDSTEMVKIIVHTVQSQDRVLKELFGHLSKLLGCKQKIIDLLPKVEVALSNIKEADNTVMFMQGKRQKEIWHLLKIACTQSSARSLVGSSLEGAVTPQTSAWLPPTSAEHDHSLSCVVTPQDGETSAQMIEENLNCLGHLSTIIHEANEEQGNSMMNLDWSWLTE

[7] = target: T2, Inhibitor of nuclear factor kappa-B kinase subunit alpha (Homo sapiens); conditions: at 1 µM
[8] = target: T3, Inhibitor of nuclear factor kappa-B kinase subunit beta (Homo sapiens) (UniProt O14920); conditions: at 0.1 µM
T3 sequence (whole entry): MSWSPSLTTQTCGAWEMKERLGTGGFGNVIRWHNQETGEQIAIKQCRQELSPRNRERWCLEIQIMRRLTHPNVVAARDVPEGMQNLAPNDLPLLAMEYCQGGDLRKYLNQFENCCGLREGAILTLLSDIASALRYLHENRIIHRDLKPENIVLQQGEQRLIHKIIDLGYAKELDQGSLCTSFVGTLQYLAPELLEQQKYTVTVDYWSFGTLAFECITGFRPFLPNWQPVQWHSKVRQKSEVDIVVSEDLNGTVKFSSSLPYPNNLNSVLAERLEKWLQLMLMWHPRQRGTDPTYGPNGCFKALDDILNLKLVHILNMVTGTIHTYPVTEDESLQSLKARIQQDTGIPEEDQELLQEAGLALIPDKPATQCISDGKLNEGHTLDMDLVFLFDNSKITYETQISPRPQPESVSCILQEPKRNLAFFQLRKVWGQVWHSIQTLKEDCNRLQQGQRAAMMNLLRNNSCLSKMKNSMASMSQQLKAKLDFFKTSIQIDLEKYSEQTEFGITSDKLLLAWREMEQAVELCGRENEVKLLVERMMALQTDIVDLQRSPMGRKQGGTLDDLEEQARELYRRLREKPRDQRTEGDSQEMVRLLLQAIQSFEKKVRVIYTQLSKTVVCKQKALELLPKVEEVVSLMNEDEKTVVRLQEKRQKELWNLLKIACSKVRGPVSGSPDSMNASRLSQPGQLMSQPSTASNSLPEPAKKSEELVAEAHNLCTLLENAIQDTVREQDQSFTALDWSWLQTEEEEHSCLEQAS

[9] = target: T3, Inhibitor of nuclear factor kappa-B kinase subunit beta (Homo sapiens); conditions: at 1 µM
[10] = target: T4, Inhibitor of nuclear factor kappa-B kinase subunit epsilon (Homo sapiens) (UniProt Q14164); conditions: at 0.1 µM
T4 sequence (whole entry): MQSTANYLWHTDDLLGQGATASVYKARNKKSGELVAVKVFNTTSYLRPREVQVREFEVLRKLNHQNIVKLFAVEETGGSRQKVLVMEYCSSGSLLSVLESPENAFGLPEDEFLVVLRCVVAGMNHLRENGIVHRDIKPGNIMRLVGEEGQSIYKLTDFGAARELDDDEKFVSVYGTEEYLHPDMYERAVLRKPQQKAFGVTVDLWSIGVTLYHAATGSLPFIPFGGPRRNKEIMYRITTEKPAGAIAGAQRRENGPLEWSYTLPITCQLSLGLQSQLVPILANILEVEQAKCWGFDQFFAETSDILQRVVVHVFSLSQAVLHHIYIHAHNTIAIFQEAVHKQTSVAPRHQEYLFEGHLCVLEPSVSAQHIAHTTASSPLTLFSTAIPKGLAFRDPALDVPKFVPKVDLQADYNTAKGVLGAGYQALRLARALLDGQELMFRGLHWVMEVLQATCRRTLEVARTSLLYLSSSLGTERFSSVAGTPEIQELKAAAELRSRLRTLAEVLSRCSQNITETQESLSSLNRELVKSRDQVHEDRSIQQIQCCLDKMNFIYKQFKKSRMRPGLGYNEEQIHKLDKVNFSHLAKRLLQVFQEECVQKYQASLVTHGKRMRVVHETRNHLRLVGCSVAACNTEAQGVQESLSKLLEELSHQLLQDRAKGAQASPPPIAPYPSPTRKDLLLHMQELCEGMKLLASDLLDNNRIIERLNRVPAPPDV

[11] = target: T4, Inhibitor of nuclear factor kappa-B kinase subunit epsilon (Homo sapiens); conditions: at 1 µM
[12] = target: T5, Serine/threonine-protein kinase Nek1 (Homo sapiens) (UniProt Q96PY6); conditions: at 0.1 µM
T5 sequence (whole entry): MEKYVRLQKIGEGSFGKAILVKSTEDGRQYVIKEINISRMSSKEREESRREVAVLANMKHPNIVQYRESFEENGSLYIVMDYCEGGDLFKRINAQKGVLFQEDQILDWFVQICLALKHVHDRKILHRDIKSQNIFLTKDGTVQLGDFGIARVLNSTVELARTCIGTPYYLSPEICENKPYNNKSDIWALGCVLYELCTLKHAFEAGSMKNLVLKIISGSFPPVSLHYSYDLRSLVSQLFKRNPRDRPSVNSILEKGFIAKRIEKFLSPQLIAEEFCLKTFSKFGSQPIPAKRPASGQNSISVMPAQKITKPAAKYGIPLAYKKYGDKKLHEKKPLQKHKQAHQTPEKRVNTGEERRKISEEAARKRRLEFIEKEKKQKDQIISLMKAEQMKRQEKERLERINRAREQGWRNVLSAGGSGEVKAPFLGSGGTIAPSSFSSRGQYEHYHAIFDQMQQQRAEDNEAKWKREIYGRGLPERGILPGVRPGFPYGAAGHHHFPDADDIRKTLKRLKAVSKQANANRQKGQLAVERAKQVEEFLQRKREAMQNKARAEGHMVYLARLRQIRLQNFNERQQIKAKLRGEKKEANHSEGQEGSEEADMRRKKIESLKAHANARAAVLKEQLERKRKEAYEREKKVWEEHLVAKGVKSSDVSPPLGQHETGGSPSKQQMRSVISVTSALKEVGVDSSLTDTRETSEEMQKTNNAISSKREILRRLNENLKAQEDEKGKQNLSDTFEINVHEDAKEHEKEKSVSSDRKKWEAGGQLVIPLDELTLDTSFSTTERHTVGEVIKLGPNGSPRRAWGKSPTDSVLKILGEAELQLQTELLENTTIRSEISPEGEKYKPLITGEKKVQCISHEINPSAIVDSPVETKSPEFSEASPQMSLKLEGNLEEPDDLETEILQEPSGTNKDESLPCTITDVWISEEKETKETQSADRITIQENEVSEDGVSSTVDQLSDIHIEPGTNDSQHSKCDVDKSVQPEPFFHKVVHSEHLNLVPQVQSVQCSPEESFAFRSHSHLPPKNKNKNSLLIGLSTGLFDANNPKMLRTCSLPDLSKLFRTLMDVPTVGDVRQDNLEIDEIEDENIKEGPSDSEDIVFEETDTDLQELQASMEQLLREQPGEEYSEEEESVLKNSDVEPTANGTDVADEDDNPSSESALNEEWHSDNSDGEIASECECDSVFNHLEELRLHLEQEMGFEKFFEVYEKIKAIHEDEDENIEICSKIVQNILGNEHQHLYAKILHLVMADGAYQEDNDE

[13] = target: T5, Serine/threonine-protein kinase Nek1 (Homo sapiens); conditions: at 1 µM
[14] = target: T6, Serine/threonine-protein kinase Nek2 (Homo sapiens) (UniProt P51955); conditions: at 0.1 µM
T6 sequence (whole entry): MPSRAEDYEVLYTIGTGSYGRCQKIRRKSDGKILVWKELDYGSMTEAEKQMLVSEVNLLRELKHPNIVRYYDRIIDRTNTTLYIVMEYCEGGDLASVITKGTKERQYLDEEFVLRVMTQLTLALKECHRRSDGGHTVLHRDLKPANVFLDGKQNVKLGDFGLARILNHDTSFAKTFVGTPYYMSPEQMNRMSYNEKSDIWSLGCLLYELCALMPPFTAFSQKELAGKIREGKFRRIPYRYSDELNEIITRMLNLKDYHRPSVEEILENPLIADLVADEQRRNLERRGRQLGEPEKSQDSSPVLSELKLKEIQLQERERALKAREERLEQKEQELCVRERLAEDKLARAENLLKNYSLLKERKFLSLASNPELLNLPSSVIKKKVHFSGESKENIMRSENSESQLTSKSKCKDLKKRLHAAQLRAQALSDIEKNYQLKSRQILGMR

[15] = target: T6, Serine/threonine-protein kinase Nek2 (Homo sapiens); conditions: at 1 µM
[16] = target: Serine/threonine-protein kinase Nek6 (Homo sapiens) (UniProt Q9HC98); conditions: at 0.1 µM
Serine/threonine-protein kinase Nek6 (Homo sapiens), sequence (Q9HC98 whole entry): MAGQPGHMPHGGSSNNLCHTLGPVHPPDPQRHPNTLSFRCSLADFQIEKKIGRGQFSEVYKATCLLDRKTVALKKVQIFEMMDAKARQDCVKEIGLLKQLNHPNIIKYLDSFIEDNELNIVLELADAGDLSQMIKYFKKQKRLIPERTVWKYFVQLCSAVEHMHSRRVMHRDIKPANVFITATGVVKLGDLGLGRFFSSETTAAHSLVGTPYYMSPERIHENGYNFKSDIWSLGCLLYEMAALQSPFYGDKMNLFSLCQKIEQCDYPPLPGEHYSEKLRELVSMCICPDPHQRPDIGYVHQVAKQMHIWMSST

[17] = target: Serine/threonine-protein kinase Nek6 (Homo sapiens) (UniProt Q9HC98); conditions: at 1 µM
[18] = target: Serine/threonine-protein kinase Nek7 (Homo sapiens) (UniProt Q8TDX7); conditions: at 0.1 µM
Serine/threonine-protein kinase Nek7 (Homo sapiens), sequence (Q8TDX7 whole entry, looked up): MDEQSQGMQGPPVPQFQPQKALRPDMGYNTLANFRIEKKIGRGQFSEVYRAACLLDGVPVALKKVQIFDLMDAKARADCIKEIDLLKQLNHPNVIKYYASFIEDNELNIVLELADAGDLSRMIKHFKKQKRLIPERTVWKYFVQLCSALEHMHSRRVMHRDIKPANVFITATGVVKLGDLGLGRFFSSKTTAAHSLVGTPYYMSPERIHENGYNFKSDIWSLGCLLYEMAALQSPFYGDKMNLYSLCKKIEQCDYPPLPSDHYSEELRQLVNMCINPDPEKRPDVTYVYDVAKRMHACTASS

[19] = target: Serine/threonine-protein kinase Nek7 (Homo sapiens) (UniProt Q8TDX7); conditions: at 1 µM
[20] = target: T7, Serine/threonine-protein kinase Nek9 (Homo sapiens) (UniProt Q8TD19); conditions: at 0.1 µM;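 note: reported value is the mean percent inhibition of NEK9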
T7 sequence (whole entry): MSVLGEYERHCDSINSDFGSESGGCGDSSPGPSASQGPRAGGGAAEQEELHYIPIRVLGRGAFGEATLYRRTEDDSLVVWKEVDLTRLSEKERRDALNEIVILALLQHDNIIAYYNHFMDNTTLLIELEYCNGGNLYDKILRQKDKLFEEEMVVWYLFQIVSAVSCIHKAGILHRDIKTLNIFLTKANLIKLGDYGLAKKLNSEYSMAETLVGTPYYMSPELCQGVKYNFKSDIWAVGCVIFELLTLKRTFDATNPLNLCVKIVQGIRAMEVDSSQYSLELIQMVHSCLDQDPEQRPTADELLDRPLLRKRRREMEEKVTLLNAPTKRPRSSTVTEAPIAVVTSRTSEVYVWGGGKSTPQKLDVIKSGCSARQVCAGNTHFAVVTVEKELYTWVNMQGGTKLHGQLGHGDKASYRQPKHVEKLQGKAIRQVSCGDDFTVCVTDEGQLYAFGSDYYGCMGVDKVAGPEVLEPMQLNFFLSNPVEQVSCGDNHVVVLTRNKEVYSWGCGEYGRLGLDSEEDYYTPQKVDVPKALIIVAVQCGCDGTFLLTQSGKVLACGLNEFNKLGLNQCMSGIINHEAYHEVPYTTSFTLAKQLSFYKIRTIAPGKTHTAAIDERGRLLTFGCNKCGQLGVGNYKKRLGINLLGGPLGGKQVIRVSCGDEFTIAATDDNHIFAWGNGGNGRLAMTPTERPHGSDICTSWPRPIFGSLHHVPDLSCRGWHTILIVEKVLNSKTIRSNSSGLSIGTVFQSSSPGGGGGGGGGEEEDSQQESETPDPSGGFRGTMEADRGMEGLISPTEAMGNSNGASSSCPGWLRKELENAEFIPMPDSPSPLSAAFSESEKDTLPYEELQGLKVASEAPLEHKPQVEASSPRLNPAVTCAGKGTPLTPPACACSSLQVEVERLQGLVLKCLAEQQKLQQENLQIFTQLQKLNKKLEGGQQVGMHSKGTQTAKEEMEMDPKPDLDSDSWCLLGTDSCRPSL

Sphingosine kinase 1 (Homo sapiens), sequence (Q9NYA1 whole entry): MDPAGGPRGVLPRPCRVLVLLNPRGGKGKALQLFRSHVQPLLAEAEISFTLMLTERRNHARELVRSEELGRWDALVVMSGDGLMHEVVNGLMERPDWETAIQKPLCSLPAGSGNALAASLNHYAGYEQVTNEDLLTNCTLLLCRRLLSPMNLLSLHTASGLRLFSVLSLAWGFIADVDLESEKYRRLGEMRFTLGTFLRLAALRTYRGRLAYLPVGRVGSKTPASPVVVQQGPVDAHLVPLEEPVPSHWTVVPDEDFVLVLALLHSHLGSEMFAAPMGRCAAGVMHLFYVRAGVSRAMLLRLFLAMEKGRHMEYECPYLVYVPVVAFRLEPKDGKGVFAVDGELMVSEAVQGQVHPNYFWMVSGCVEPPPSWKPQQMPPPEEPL

## CS(=O)(=O)CCNCc1ccc(-c2ccc3ncnc(Nc4ccc(OCc5ccccc5)c(Br)c4)c3c2)o1
[1]
  inhibition: -1.39%
[2]
  inhibition: -0.25%
[3]
  inhibition: -1.58%
[4]
  inhibition: 13.7%
[5]
  inhibition: 5.24%
[6]
  inhibition: 3.37%
[7]
  inhibition: 1.56%
[8]
  inhibition: 9.38%
[9]
  inhibition: 11%
[10]
  inhibition: 6.98%
[11]
  inhibition: 4.71%
[12]
  inhibition: 1.95%
[13]
  inhibition: 1.93%
[14]
  inhibition: 5.02%
[15]
  inhibition: 3.81%
[16]
  inhibition: 4.55%
[17]
  inhibition: 3.89%
[18]
  inhibition: 3.08%
[19]
  inhibition: 5.42%
[20]
  inhibition: 6.05%
